# TROY signal inh: inhibitors of TROY-driven NF-kB signaling, primary screen, Q293 LMP1-TROYcd cells, NF-kB luciferase, uHTS; inhibition, % at 10 µM; Q293 LMP1-TROYcd NF-kB luciferase reporter, 4 h; hit rate 0.98% among 360,000; AID 1347056, 2019;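 active = compounds whose plate-normalised and pattern-corrected inhibition of the luciferase reporter signal at the single screening dose is 50% or more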
# TWEAK Fn14 block: inhibitors of TWEAK-Fn14 signaling, primary screen, luciferase reporter cells, uHTS; TWEAK-stimulated Fn14 reporter cells, luciferase luminescence, 8 h; inhibition, % at 10 µM; hit rate 2% among 360,000; in the data active = inhibition above about 50%
# CF NFkB inh: inhibitors of PAF-induced NF-kB signaling, primary screen, cell-based, GFP fluorescence, uHTS. KKLEB NF-kB-GFP reporter, GFP fluorescence overnight. inhibition, % at 5 µM. hit rate 0.86% among 360,000. AID 588850, 2011;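 active = at least 50% inhibition at 5 µM, scaled per plate between neutral and stimulator controls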;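 also: PAF is a Pseudomonas aeruginosa culture filtrate used as stimulus; plate controls were PAF-stimulated DMSO wells for no effect and unstimulated DMSO wells for full effect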
# KKLEB tox: cytotoxicity in KKLEB CF airway cells, primary screen, cytotoxicity control for CF NF-kB inhibitor project, cell-based, uHTS, fluorescence assay plates; KKLEB CF airway cells viability, ATPlite luminescence, overnight; hits give low values; cells stimulated with P. aeruginosa culture filtrate; activity change (cytotoxicity), % at 5 µM; hit rate 0.36% among 360,000; AID 602141, 2011;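 active = corrected activity change at or below -50% at 5 µM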
# HIF-2a inh: HIF-2a reporter inhibitors, primary screen, luminescence, 786-0 RCC cells; 786-0 RCC cells HIF-2a reporter, luciferase luminescence, overnight; inhibition, % at 18.8 µM; hit rate 0.72% among 360,000; AID 624352, 2012;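 active = inhibition of the luminescence signal of 40% or more relative to plate controls, in a single-dose primary screen at 18.75 µM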
# Peg3 prom inh-1: Peg3 promoter-driven luciferase inhibitors, primary screen, cell-based, HeLa, luciferase luminescence | inhibition, % at 20 µM | HeLa PEG-Prom luciferase reporter, overnight | hit rate 1.7% among 360,000;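 active = inhibition of at least 50% at 20 µM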
# Peg3 prom inh-2: Peg3 promoter reporter inhibitors, retest, confirmation, cell-based, HeLa, luciferase reporter, single concentration; shares compounds with Peg3 prom inh-1; HeLa PEG-Prom luciferase reporter, luminescence, overnight; inhibition, % at 20 µM; hit rate 84% among 1,300; AID 602417, 2012;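 active = at 20 µM dose, 40% or more inhibition averaged across four replicates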
# The depositor's hits bear a star; . = no result given. Compounds with a hit are over-represented: about 4% of the library has one in this group of screens.
SMILES,TROY signal inh,TWEAK Fn14 block,CF NFkB inh,KKLEB tox,HIF-2a inh,Peg3 prom inh-1,Peg3 prom inh-2
CC(C)c1ccc(NC(=O)c2ccc(-c3ccnn3C)c3ccoc23)cc1,33,79*,-4,2,-135,-126,.
C=C1C(=O)OC2C1CCC(C)C1C=CC(=O)C12C (centres undefined),2,48,15,6,28,48,.
CCC(Oc1ccc(C)cc1)C(=O)Nc1ccccc1C(=O)N1CCOCC1 (centres undefined),0,44,6,-1,11,11,.
Nc1ccc2oc(-c3ccccn3)nc2c1,-22,4,1,3,-162,-147,.
Cc1ccc(-c2nnc(N3CCN(c4ccccn4)CC3)c3ccccc23)cc1,54*,49,33,-9,22,77*,84*
Cc1ccc2oc(/N=C(\N)NC(=O)C(C)(C)C)nc2c1,92*,104*,-20,-61*,81*,82*,85*
CNc1nc(NCc2ccccc2)c2sccc2n1,9,-53,-24,-6,-34,-25,.
Cc1ccc(-n2c(N)c(C(=O)Nc3c(C)n(C)n(-c4ccccc4)c3=O)c3nc4ccccc4nc32)cc1,12,-6,15,-47,-13,76*,51*
Cc1occc1C(=O)Nc1cccc([N+](=O)[O-])c1C,14,-12,8,-5,6,8,.
CCC1(c2ccccc2)NC(=O)N(CC(=O)Nc2ccc(S(=O)(=O)NC3=NCCCCC3)cc2)C1=O (centres undefined),9,-2,2,-19,18,19,.
CCN1CCN(Cc2c(O)ccc3c2O/C(=C\c2ccccc2)C3=O)CC1,-6,3,-12,3,14,14,.
CC(=O)Nc1cccc(-c2ccnc3c2CC(C)(C(=O)Nc2cccc(OC(F)(F)F)c2)O3)c1 (centres undefined),42,16,14,-13,28,63*,61*
Cc1nn(C(C)C(=O)NCCCc2ccccc2)c(=O)c2nn(-c3ccccc3)c(C)c12 (centres undefined),5,4,-9,3,24,21,.
COC1C(C)=C(C)C(=O)N1Cc1ccccc1 (centres undefined),4,11,-11,8,14,-3,.
COc1ccc(-n2c(O)c(/C=N/Nc3nc(C)cc(C)n3)c3ccccc3c2=O)cc1OC,-50,19,20,-5,23,56*,45*
COc1ccc(-c2cc(C(=O)NCC(c3ccccc3)N(C)C)c3ccccc3n2)cc1OC (centres undefined),-40,-22,17,-11,-28,17,.
COc1cccc(CN(C)C(=O)c2cc(-c3cccs3)nc3ccccc23)c1,22,22,-9,-7,5,61*,67*
O=C1/C(=C/c2ccccc2Cl)SC(=S)N1CCCC(=O)N(CCO)c1ccccc1,63*,60*,13,2,71*,67*,91*
COc1cc(SC)ccc1C(=O)Nc1ncc(C)s1,83*,100*,-10,-53*,49*,77*,61*
Cc1cccc(C(=O)N[C@H](C(=O)Nc2nnc(C3CC3)s2)C(C)C)c1,1,12,8,0,25,6,.
COc1ccc(CC(=O)N/N=C/c2ccc(C)s2)cc1,-46,8,-22,-4,-53,-7,.
CC(C)CC(=O)/C(=C/c1ccc(N(C)C)cc1)n1cncn1,-5,17,-7,4,-1,-9,.
COc1ccc(/C=C/C(=O)c2ccc3c4c(cccc24)CC3)cc1OC,-7,52*,28,-27,-41,69*,84*
CCc1ccc(OCCNc2cc(N3CCNC(C)C3)ccc2[N+](=O)[O-])cc1 (centres undefined),-40,-70,28,-36,-4,100*,100*
COc1ccc(-n2cc(-c3ccccc3)c3c(N4CCOCC4)ncnc32)cc1,10,18,94*,-100*,22,61*,68*
SMILES,TROY signal inh,TWEAK Fn14 block,CF NFkB inh,KKLEB tox,HIF-2a inh,Peg3 prom inh-1,Peg3 prom inh-2
CCc1nc(Nc2ccc(N3CCN(C(C)=O)CC3)cc2)c2oc3ccccc3c2n1,3,36,-11,1,-59,79*,68*
Cc1cccc(N2CCN(C(=O)C3CCN(c4ncnc5c4nc4n5CCCCC4)CC3)CC2)c1C,65*,80*,-14,6,6,52*,58*
O=c1c2ccccc2sc2nc(CCl)nn12,-7,-1,7,-11,31,104*,93*
Cc1ccc(C(=O)N(CCCN(C)C)c2nc3ccc(Cl)cc3s2)cc1C,-55,-22,31,-21,-29,56*,93*
O=C(NCc1ccc(F)cc1F)[C@@H]1CCCN1C(=O)[C@@H]1CCCN1C(=O)c1cccs1,4,19,.,.,2,.,.
CSCCC(NC(=O)c1ccco1)C(=O)Nc1ccncc1 (centres undefined),-12,12,13,-7,-1,15,.
CC(C)Cc1ccc(C(C)C(N)=NCCc2ccccc2)cc1 (centres undefined),-27,-14,10,-28,10,104*,99*
CC(C)c1ccc(C(C(=O)NC2CCCC2)N(C(=O)c2csnn2)C2CC2)cc1 (centres undefined),-6,32,-4,1,3,10,.
Cc1cccc(NC(=O)CSc2nc3ccccc3c3nc(CCc4c(C)n[nH]c4C)nn23)c1,1,60*,31,-42,-7,57*,58*
O=C(CN(C(=O)CNC(=O)c1ccco1)c1ccc(F)cc1)NC1CCCCC1,-19,-12,-5,1,5,4,.
CN1C(=O)C(C)(C)c2cc(S(=O)(=O)N(C)Cc3ccccc3)ccc21,12,20,24,-13,-13,2,.
COc1ccc(CCNC(=O)C(=O)NCC2CCCN2S(=O)(=O)c2ccccc2)cc1OC (centres undefined),23,24,-7,8,19,56*,58*
